Test results from publication PMC4336329 (PLoS ONE, 2015).
The whole screen tested about 310,000 compounds, of which about 14,000 (4.5%) showed an effect of 50% or more. Effects have a minus sign here. For the sample, strong results were picked, then their nearest neighbours and some compounds at random.

What follows are compounds tested against human ether-à-go-go-related gene (hERG) potassium channel (human, UniProt Q12809) (assay: primary screen, population patch clamp on CHO cells stably expressing hERG; higher = less effect of the substance).
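Further: peak tail current of the secondary pulse compared with the same well before compound.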

human ether-à-go-go-related gene (hERG) potassium channel, sequence (Q12809 whole entry, looked up): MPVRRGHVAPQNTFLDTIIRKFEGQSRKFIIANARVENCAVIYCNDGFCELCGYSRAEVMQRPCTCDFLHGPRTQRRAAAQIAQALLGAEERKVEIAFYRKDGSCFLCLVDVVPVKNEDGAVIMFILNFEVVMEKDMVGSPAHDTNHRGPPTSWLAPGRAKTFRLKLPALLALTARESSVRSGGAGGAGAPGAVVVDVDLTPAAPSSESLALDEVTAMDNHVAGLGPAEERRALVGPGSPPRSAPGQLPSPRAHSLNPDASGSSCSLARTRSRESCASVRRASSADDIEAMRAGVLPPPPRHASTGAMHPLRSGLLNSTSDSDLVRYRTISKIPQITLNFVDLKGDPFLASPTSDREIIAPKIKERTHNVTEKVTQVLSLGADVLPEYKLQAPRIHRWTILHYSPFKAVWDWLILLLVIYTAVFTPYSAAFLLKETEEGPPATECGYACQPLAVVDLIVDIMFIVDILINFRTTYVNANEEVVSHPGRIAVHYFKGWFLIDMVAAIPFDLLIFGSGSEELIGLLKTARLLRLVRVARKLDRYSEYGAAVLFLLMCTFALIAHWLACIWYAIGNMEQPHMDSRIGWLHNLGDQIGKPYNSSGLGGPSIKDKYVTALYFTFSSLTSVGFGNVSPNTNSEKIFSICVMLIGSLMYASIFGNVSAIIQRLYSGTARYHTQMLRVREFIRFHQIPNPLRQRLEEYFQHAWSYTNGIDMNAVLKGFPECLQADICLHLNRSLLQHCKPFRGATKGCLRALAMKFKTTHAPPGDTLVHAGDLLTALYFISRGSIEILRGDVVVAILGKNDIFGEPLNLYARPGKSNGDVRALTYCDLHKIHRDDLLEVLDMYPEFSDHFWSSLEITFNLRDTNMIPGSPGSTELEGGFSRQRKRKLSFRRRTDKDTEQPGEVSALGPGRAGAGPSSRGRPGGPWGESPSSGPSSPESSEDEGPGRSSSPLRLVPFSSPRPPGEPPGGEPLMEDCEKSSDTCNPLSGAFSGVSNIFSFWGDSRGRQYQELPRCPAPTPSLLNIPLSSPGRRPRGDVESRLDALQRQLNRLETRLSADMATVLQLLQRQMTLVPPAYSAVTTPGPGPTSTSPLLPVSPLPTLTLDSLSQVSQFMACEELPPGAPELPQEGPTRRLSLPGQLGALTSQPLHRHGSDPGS

Structure (SMILES) | hERG current change (%, negative = inhibition) at 10uM
COc1cc(NC(=O)CCN2CCN(C/C=C/c3ccccc3)CC2)cc(OC)c1 | -69.3%
CC(C)c1nc2sc3c(c2c(=O)[nH]1)CC(C)(C)OC3 | 17.7%
CC(C)Cn1c(N)c(C(=O)COC(=O)c2ccc(O)cc2O)c(=O)n(C)c1=O | 8.34%
CSc1ncc(CN2CCCC(C(=O)c3ccccc3SC)C2)cn1 (stereo not shown) | -65.1%
O=C(NCCN1CCOCC1)c1sc2cc(Cl)ccc2c1Cl | -10.3%
NC(=O)C1CCN(/C=C2\C(=O)NC(=O)N(Cc3ccco3)C2=O)CC1 | 6.74%
CC(C)N1CCN(Cc2ccc(Oc3ncccn3)cc2)CC1CCO (stereo not shown) | 10.9%
COc1ccccc1N1CCN(C2CCCN(Cc3cccc(O)c3)C2)CC1 (stereo not shown) | -9.65%
Cc1ccnc(NC(=O)Cc2ccc([N+](=O)[O-])cc2)c1 | -12.4%
CCN(CC)CCCNC(=O)c1cn(CCOC)c(=O)c2c1c1ccccc1n2C | -0.445%
Cc1csc(=O)n1CC(=O)OCC(=O)c1ccc(Br)cc1 | -14%
Cc1ccc2cc(NC(=O)c3cccc(F)c3)ccc2n1 | 0.701%
Nc1c(C(=O)NCCN2CCOCC2)c2nc3ccccc3nc2n1-c1cccc(F)c1 | -33.2%
O=C(CN(Cc1ccc(Br)cc1)S(=O)(=O)c1ccccc1)NCC1CCCO1 (stereo not shown) | -6.72%
CCN(CC(=O)NCc1cccs1)C(=O)/C=C/c1ccc(Cl)c(Cl)c1 | -41.1%
O=C(c1ccc([N+](=O)[O-])cc1[N+](=O)[O-])n1cnc2ccccc21 | -16.4%

Structure (SMILES) | hERG current change (%, negative = inhibition) at 10uM
Cc1ccc(C(=O)O/N=C\c2ccc(N3CCCCC3)c([N+](=O)[O-])c2)cc1 | 12.8%
Cc1cccc(NC(=O)N2CCN(Cc3ccc(Cl)cc3)CC2)c1 | -50.7%
O=C1c2ccccc2-c2c1cccc2C(=O)N1CCCCCC1 | 0.506%
O=C(Nc1cccc(Cl)c1)Nc1cc(S(=O)(=O)N2CCOCC2)ccc1N1CCCC1 | -38.9%
Cc1cccc(C)c1NC(=O)CNC(=O)C(NC(=O)c1ccc(C(C)(C)C)cc1)C(C)C (stereo not shown) | 14.4%
N#Cc1ccsc1NC(=O)CN1CCN(Cc2ccccc2)CC1 | -66.4%
COc1ccccc1/C=N/Nc1cc(C)nc2ccc(C)cc12 | 7.89%
Cc1nn(C)c2ncc(C(N)=O)c(Oc3ccc(Cl)cc3)c12 | 7.24%
COc1ccc(N2CCN(CCCNC(=O)Nc3ccccc3)CC2)cc1 | -64.5%
Cn1ccc(NC(=O)c2ccc(Cl)cc2Cl)n1 | 7.79%
COC(=O)C1=C(c2ccc(F)cc2OCc2ccccc2)C[C@@H]2CC[C@H]1N2C(=O)NCC1CC1 | -51.5%
C=C1C(C(=O)N2CCOCC2)C1C(=O)N1CCOCC1 (stereo not shown) | 5.16%
Cc1ccccc1-c1nc2cc(N)ccc2o1 | -15.6%
C=CCOc1ccc(CN(C)CC(O)COc2ccc(CCC(C)=O)cc2)cc1 (stereo not shown) | -63.6%
Fc1ccc(C2c3[nH]c4ccccc4c3CCN2Cc2ccoc2)cc1 (stereo not shown) | -26.8%
